Results filed as inconclusive are left out. Calls of active or inactive are those of the source. Unless noted, the call rests on the fitted dose curve; in most records, active means well fitted curve in the direction sought with a large enough effect in the repeat runs; inconclusive means weak or mixed curves; inactive means no such curve, though single readings can be large; an effect the other way counts as inactive or inconclusive.
Columns and labels:
[1] = qHTS assay to identify small molecule agonists of the estrogen receptor alpha (ER-alpha) signaling pathway in the presence of an antagonist - cell viability counter screen (AID 1259386);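 further: series mostly up to about 92 µM; cells exposed to compounds for 22 h at 37 °C before the viability read; nearly all actives have a fitted effect of over 30% in size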
Outline: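 Viability counter screen using VM7Luc4E2 (full-length ER-alpha, four ERE-luciferase). The cells were treated with compounds alongside ICI-182,780 10.0nM for 22hr, and live-cell protease fluorescence was quantified with CellTiter-Fluor.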

[2] = molecular target: Progesterone receptor (Homo sapiens) (UniProt P06401); assay: qHTS assay to identify small molecule agonists of the progesterone receptor (PR) signaling pathway (AID 1346784; calls by dose curve; further: nearly all actives have a fitted effect of over 30% in size)
Outline: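 Using charcoal-stripped serum (2%) to limit endogenous steroids, PR-UAS-bla HEK 293T cells received compounds for 16 hr at 37C after 6 hr plating; beta-lactamase FRET fluorescence was recorded following 2 hr substrate loading at room temperature.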

[3] = molecular target: Progesterone receptor (Homo sapiens) (UniProt P06401); assay: qHTS assay to identify small molecule antagonists of the progesterone receptor (PR) signaling pathway (AID 1346795; active means well fitted inhibition curve with a large enough effect in the signal ratio in the repeat runs, not every such curve was filed as active; the % refers to the signal ratio)
Outline: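 Inhibition of R5020-induced (1 nM final) beta-lactamase reporter signal in PR-UAS-bla HEK293T cells was scored by FRET fluorescence after overnight (16 hr) compound treatment.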

[4] = qHTS assay to identify small molecule antagonists of the progesterone receptor (PR) signaling pathway - cell viability counter screen (AID 1346798); further: nearly all actives have a fitted effect of over 50% in size; further: potency means the concentration at half of the fitted maximal effect; on activity change, negative = cytotoxicity: series mostly up to about 92 µM
Outline: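 ATP content as viability readout: CellTiter-Glo luminescence, 30 min room temperature, in PR-UAS-bla HEK293T cells after 16 hr compound/R5020 treatment at 37C and 5% CO2.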

[5] = qHTS assay to identify small molecule agonists of the progesterone receptor (PR) signaling pathway - cell viability counter screen (AID 1346799; calls by dose curve; further: nearly all actives have a fitted effect of over 45% in size; further: potency means the concentration at half of the fitted maximal effect)
Outline: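 Cytotoxicity in PR-bla HEK293T cells: 16 h compound, 37C; CellTiter-Glo added post-FRET read; luminescence after 30 min RT.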

[6] = qHTS assay to identify small molecule antagonists of the TGF-beta/Smad signaling pathway - cell viability counter screen (AID 1346824); further: nearly all actives have a fitted effect of over 50% in size
Outline: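 Cytotoxicity counter-screen run in the same wells as the beta-lactamase Smad reporter read: CellTiter-Glo luminescence after 30 min at room temperature. HEK 293T SBE-bla cells had 5 hr compound exposure at 37 C with TGF-beta1 (0.25 ng/mL stock).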

[7] = qHTS assay to identify small molecule agonists of the TGF-beta/Smad signaling pathway (AID 1346859; active means well fitted activation curve with a large enough effect in the signal ratio in the repeat runs, not every such curve was filed as active; the % refers to the signal ratio; further: series mostly up to about 77 µM)
Outline: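 Stable Smad binding element-beta-lactamase HEK 293T cells; 5 hr compound exposure at 37 C under 5% CO2; 2 hr room-temperature substrate step; fluorescence excited at 405 nm, collected at 460 nm and 530 nm.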

[8] = Human pregnane X receptor (PXR) small molecule agonists, qHTS cell viability counter screen (AID 1346977); further: nearly all actives have a fitted effect of over 50% in size; further: potency means the concentration at half of the fitted maximal effect
Outline: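 Readout is CellTiter-Fluor fluorescence from PXR-Luc HepG2 cells. Plated cells rested 5hr, then were treated with compounds for 24hr at 37C and 5% CO2, with reagent present during the last hour.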

[9] = Caspase-3/7 induction in HepG2 cells by small molecules, qHTS assay (AID 1346978); further: nearly all actives have a fitted effect of over 15% in size
Outline: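 Caspase-3/7 induction was measured by Caspase-Glo 3/7 luminescence (30 min, room temperature) after a 17 hr compound exposure of wild-type HepG2 cells seeded at 2,000 per well and pre-incubated 5 hr.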

[10] = Caspase-3/7 induction in CHO-K1 cells by small molecules, qHTS assay (AID 1346980); further: nearly all actives have a fitted effect of over 15% in size
Outline: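 Luminescent Caspase-Glo 3/7 read (30min, room temperature) quantified apoptosis induction. Cells were wild-type CHO-K1, treated with compound for 17hr at 37 C and 5% CO2.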

[11] = Caspase-3/7 induction in HepG2 cells by small molecules, qHTS cell viability counter screen (AID 1346981); further: series mostly up to about 92 µM; nearly all actives have a fitted effect of over 30% in size
Outline: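 Viability determined by CellTiter-Fluor fluorescence in HepG2 wells also used for the luminescent Caspase-Glo 3/7 read. Compounds were present for 16 hr at 37 C, 5% CO2 before reagent addition.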

[12] = molecular target: Nuclear receptor subfamily 1 group I member 2 (Homo sapiens) (UniProt O75469); assay: Human pregnane X receptor (PXR) small molecule agonists, qHTS assay (AID 1346982); further: nearly all actives have a fitted effect of over 35% in size; further: potency means the concentration at half of the fitted maximal effect
Outline: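 Compound-induced hPXR transactivation of a CYP3A4 luciferase reporter was scored in HepG2 PXR-Luc cells over 24 hr at 37 C, 5% CO2, by luminescence.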

[13] = molecular target: Thyrotropin receptor (Homo sapiens) (UniProt P16473); assay: qHTS assay to identify small molecule antagonists of the thyroid stimulating hormone receptor (TSHR) signaling pathway (AID 1259385; calls by dose curve; further: nearly all actives have a fitted effect of over 20% in size; further: potency means the concentration at half of the fitted maximal effect)
Outline: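 Antagonist mode: compound-treated TSHR-expressing HEK293 cells were stimulated with 1.5 ng/mL TSH (final) in presence of Ro20-1724 for 30 min at RT. HTRF cAMP detection after 1 h; each compound tested at 15 concentrations, triplicate.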

[14] = qHTS assay to identify small molecule agonists of the TGF-beta/Smad signaling pathway - cell viability counter screen (AID 1346829); further: top concentration of the series differs between compounds; nearly all actives have a fitted effect of over 45% in size
Outline: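 Tox21 qHTS format: SBE-bla HEK 293T cells treated with DMSO-dissolved compounds for 5 hr; CellTiter-Glo luminescence after 30 min at room temperature.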

[15] = molecular target: Thyrotropin-releasing hormone receptor (Homo sapiens) (UniProt P34981); assay: qHTS assay to identify small molecule antagonists of the thyrotropin-releasing hormone receptor (TRHR) signaling pathway (AID 1346877; active means well fitted inhibition curve with a large enough effect in the repeat runs, not every such curve was filed as active; further: series mostly up to about 51 µM)
Outline: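 Following an 18 h incubation at 37 °C and a 2 h calcium dye load, TRHR-HEK293 cells were exposed to compound (5 min, room temperature) and challenged with TRH, 1 nM final.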

[16] = molecular target: Thyrotropin-releasing hormone receptor (Homo sapiens) (UniProt P34981); assay: qHTS assay to identify small molecule agonists of the thyrotropin-releasing hormone receptor (TRHR) signaling pathway (AID 1346891; calls by dose curve;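 further: HEK293 cells expressing TRHR with calcium dye readout; series mostly up to about 58 µM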)
Outline: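 In 1536-format, 1500 TRHR-Hek293 cells per well grew 18 h, took up calcium dye for 2 h at 37 °C, received compound, and were read kinetically; 15-point titrations, triplicates.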

[17] = Caspase-3/7 induction in CHO-K1 cells by small molecules, qHTS cell viability counter screen (AID 1346979); further: nearly all actives have a fitted effect of over 35% in size
Outline: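 To flag cytotoxic compounds, treated CHO-K1 wild-type cells were given CellTiter-Fluor at 16hr and read fluorescently after 1hr at 37C; the caspase-3/7 luminescence was measured in these same wells.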

[18] = molecular target: Nuclear receptor subfamily 1 group I member 2 (Rattus norvegicus) (UniProt Q9R1A7); assay: Rat pregnane X receptor (rPXR) activation by small molecules, qHTS assay (AID 1346983); settings: rPXR luciferase reporter cells, One-Glo luminescence, 24 h; max activation: stronger effect = higher value; further: nearly all actives have a fitted effect of over 20% in size
Outline: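 Luminescent readout (One-Glo luciferase, 30 min room temperature) followed 24 hr compound treatment at 37 C of rPXR cells plated 2,000 per well and preincubated 5hr; qHTS format with compounds delivered in DMSO.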

[19] = molecular target: Nuclear receptor subfamily 1 group I member 2 (Homo sapiens) (UniProt O75469); assay: CYP3A4 induction through human pregnane X receptor (PXR) by small molecules, qHTS assay (AID 1346984); further: nearly all actives have a fitted effect of over 40% in size
Outline: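 Readings come from a luciferase reporter: DPX-2 cells, which are HepG2 cotransfected with PXR and a CYP3A4-promoter construct, were exposed to test compounds for 24 h at 37C before One-Glo detection.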

[20] = molecular target: Nuclear receptor subfamily 1 group I member 2 (Homo sapiens) (UniProt O75469); assay: Human pregnane X receptor (PXR) activation by small molecules, qHTS assay (AID 1346985); further: nearly all actives have a fitted effect of over 40% in size; further: potency means the concentration at half of the fitted maximal effect
Outline: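 DPX-2 cells (HepG2 co-transfected with a PXR response element and a CYP3A4-promoter luciferase construct) were seeded at 2,000 per well, rested 5 hr at 37C, then exposed to DMSO-dissolved compounds for 24 hr. Activation was read as luciferase luminescence.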
On the % scale 0 is the no-effect control and ±100 the full control effect.

Sequence of Thyrotropin-releasing hormone receptor (Homo sapiens) (P34981 whole entry, looked up): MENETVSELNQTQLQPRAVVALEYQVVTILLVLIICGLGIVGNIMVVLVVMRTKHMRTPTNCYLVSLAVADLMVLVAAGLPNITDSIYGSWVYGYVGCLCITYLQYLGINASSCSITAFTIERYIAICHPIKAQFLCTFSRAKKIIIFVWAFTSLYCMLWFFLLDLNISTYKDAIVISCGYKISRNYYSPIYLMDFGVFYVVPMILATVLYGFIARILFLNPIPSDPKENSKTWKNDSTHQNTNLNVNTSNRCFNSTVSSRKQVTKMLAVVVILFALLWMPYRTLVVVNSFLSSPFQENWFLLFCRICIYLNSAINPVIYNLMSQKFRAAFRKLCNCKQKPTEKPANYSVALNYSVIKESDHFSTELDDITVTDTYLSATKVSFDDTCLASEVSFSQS
Sequence of Progesterone receptor (Homo sapiens) (P06401 whole entry, looked up): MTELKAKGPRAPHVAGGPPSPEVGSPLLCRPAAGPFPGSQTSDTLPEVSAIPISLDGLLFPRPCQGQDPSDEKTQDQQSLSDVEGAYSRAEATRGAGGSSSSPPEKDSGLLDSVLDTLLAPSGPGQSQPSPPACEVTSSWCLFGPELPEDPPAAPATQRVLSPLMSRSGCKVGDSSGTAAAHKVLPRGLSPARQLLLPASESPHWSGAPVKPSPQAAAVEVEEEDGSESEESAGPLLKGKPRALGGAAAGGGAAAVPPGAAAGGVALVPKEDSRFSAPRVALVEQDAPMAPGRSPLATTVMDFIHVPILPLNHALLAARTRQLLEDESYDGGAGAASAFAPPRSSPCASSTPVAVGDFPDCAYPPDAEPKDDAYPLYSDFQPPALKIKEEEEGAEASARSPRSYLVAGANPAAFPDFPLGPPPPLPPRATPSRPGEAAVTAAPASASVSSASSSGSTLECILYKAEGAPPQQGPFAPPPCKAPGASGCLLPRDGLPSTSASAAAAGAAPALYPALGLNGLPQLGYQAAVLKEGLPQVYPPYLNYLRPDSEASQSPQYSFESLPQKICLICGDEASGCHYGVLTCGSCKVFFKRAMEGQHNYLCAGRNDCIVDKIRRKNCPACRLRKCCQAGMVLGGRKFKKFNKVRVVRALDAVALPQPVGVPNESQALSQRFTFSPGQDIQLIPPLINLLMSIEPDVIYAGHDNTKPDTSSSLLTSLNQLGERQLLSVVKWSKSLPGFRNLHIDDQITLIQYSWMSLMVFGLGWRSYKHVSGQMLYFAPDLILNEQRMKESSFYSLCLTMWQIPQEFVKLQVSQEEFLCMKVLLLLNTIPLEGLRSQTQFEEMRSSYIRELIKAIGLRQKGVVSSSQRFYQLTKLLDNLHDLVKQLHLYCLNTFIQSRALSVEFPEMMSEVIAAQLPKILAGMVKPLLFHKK
Sequence of Nuclear receptor subfamily 1 group I member 2 (Rattus norvegicus) (Q9R1A7 whole entry, looked up): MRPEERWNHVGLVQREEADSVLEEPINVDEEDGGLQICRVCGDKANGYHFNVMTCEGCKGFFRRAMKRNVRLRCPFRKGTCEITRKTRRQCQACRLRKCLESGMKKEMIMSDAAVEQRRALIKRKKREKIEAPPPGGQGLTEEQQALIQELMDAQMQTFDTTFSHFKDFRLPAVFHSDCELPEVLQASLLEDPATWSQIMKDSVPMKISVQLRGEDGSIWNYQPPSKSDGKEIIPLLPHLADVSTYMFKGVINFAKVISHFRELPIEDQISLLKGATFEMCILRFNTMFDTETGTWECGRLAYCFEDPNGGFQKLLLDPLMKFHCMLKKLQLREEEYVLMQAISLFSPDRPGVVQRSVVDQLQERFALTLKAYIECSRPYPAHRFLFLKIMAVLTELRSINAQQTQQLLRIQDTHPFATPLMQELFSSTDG
Sequence of Nuclear receptor subfamily 1 group I member 2 (Homo sapiens) (O75469 whole entry, looked up): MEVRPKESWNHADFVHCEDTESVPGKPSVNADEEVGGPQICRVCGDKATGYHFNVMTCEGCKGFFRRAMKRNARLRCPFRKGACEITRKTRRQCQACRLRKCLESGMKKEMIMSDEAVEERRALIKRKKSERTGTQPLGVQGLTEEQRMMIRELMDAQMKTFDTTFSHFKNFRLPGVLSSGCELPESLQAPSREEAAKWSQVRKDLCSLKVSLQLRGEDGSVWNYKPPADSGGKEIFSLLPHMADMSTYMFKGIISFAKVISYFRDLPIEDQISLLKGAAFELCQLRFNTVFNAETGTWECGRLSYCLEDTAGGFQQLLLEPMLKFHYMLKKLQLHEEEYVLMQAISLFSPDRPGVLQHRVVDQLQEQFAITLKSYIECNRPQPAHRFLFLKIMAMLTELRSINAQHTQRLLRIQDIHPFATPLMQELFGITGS
Sequence of Thyrotropin receptor (Homo sapiens) (P16473 whole entry, looked up): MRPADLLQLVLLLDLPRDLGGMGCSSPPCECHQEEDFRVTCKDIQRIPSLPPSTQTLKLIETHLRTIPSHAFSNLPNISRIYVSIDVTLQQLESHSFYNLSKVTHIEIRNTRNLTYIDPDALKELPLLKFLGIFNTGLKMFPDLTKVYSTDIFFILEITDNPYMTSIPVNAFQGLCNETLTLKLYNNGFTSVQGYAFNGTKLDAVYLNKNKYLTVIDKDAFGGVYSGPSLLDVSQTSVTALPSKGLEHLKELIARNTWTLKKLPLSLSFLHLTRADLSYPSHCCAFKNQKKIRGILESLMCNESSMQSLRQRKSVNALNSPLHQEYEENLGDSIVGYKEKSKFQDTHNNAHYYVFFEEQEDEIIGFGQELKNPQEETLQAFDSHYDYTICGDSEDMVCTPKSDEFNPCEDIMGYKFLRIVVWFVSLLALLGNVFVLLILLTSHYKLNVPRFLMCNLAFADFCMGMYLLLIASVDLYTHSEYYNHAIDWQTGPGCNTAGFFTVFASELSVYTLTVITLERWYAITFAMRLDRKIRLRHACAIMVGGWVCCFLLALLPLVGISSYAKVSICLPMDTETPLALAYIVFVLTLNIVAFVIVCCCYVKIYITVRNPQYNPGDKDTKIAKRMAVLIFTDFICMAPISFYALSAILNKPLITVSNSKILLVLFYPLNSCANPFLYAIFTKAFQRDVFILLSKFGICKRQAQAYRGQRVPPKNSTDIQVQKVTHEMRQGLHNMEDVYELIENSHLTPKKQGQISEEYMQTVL

Cc1ccccc1C(=O)O
active: Potency [12] 30.1 µM
inactive: outcome [1] | Potency [2] | Potency [3] | Potency [4] | Potency [5] | outcome [6] | outcome [7] | Potency [8] | outcome [9] | outcome [10] | outcome [11]

CCCCCCOC(=O)c1ccccc1O
active: Potency [4] 24.3 µM | Potency [5] 30.6 µM
inactive: Potency [13] | outcome [1] | outcome [6] | outcome [14] | outcome [7] | outcome [15] | outcome [16] | Potency [8] | outcome [9] | Potency [17] | outcome [10] | outcome [11] | Potency [12]

O=C1C(CCS(=O)c2ccccc2)C(=O)N(c2ccccc2)N1c1ccccc1 (stereo unspecified)
inactive: outcome [1] | Potency [2] | Potency [3] | Potency [4] | Potency [5] | outcome [14] | outcome [7] | outcome [15] | outcome [16] | Potency [8] | outcome [9] | Potency [17] | outcome [10] | outcome [11] | max activation [18] -2.19%

C1CCCCCCCCCCC1
inactive: activity change, negative = inhibition [13] -0.259% [at 19 µM] | activation [2] -0.689% [at 19 µM] | activity change, negative = inhibition [3] 0.992% [at 18.9 µM] | activity change, negative = cytotoxicity [4] 8.3% [at 18.9 µM] | activity change, negative = cytotoxicity [5] 1.68% [at 19 µM] | viability change, negative = cytotoxic [6] 13% [at 15.8 µM] | activity change, negative = cytotoxicity [14] 5.27% [at 15.8 µM] | activation [7] 1.5% [at 15.8 µM] | activity, negative = inhibition [15] -13.6% [at 10.5 µM] | activation [16] 1.06% [at 11.8 µM] | activity change, negative = cytotoxicity [8] 4.48% [at 19 µM] | caspase activation [9] 0.953% [at 19 µM] | activity change, negative = cytotoxicity [17] 2.86% [at 19 µM] | caspase-3/7 activation [10] 0.0072% [at 19 µM] | activation [12] 7.58% [at 19 µM]

NC(=O)c1ncn([C@@H]2O[C@H](CO)[C@@H](O)[C@H]2O)c1N
inactive: Potency [13] | outcome [1] | Potency [4] | Potency [5] | outcome [6] | outcome [14] | outcome [15] | outcome [16] | Potency [8] | Potency [17] | outcome [10] | max activation [18] 0.984% | Potency [19] | Potency [20]

c1cc(CN2CCCCC2)cc(OCCCNc2nc3ccccc3s2)c1
inactive: Potency [2] | Potency [4] | outcome [6] | outcome [14] | outcome [9] | outcome [10] | max activation [18] 2.06% | Potency [19]
active: Potency [13] 29.8 µM | Potency [8] 23.7 µM | Potency [20] 22.4 µM

CCCCN(CCO)CCO
inactive: outcome [1] | Potency [3] | Potency [4] | outcome [6] | outcome [7] | outcome [15] | outcome [16] | Potency [8] | Potency [17] | outcome [10] | outcome [11] | Potency [12]

COCc1ccc(COC)cc1
inactive: outcome [1] | Potency [2] | Potency [4] | Potency [5] | outcome [14] | outcome [7] | outcome [15] | outcome [16] | Potency [8] | outcome [9] | Potency [17] | outcome [10] | outcome [11] | Potency [12]

CCC(=O)/C=C/c1ccc(OC)cc1
inactive: outcome [1] | Potency [2] | Potency [4] | outcome [6] | outcome [14] | outcome [7] | outcome [15] | outcome [16] | Potency [8] | outcome [9] | Potency [17] | outcome [10] | outcome [11]

— PubChem BioAssay (Tox21)
